Bioassay records (PubChem)
Only a selection was taken, and hits are over-represented in it overall.
PI4K2A inh: PI4K2A (human) kinase inhibition | Q9BTU6 | purified PI4K2A, ADP-Glo luminescence, 1 h; hits give low values | activity change, negative = inhibition, % at 76.9 µM | actives 0.13% (n = 420,000); in the data active = activity change below about -50%; inconclusive = mostly about -30% to -49%;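 note: -100% = wells without enzyme as full effect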
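ADP-Glo luminescence measured ADP generated by PI4K2A enzyme (4 ug/mL before mixing) with 1.2 mM PI substrate (pre-mix) and 300 microM ATP (pre-mix). Tris pH7.5 buffer with MgCl2, Triton X-100; 1 h reaction at ambient temperature.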
Pin1 inh: inhibitors of human Pin1; Potency, µM (doses to about 115 µM), for inactives: top-dose activity, negative = inhibition, hits mostly inhibitors; actives 0.009% (n = 390,000); Pin1 FP peptide displacement, HiFluor488, 10 min; Q13526; active = well fitted inhibition curve with a large enough effect in the polarisation, with a control signal flat, not every such curve was filed as active; inconclusive = small, poorly fitted or top-dose-only effect, or effect the other way, or a change in a side signal; inactive = no such curve, though single readings can be large or run the other way; the % refers to the polarisation; note: potency is the fitted concentration of half-maximal effect
Target sequence (Q13526 whole entry, looked up): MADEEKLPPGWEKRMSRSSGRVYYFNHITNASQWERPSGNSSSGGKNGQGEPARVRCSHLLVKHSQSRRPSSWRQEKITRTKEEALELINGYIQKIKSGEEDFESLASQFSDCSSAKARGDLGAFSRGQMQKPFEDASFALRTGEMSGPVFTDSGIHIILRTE
Tb PFK block: inhibitors of T. brucei phosphofructokinase; Potency, µM (top dose mostly 57.5 µM), inactives show at the highest dose activity, negative = inhibition, actives largely listed as inhibitors; T. brucei PFK, ADP-Glo luminescence; O15648; AID 485367; actives 0.17% (n = 330,000);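 note: potency is the fitted concentration of half-maximal effect; 0% = uninhibited 1x PFK enzyme wells and -100% = no-enzyme wells; nearly all actives have a fitted effect of over 60% in size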
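PFK 1.25 nM, F6P 0.5 mM, ATP 0.1 mM, 0.1 M TEA pH 8.0, 5 mM MgCl2, 0.01% Tween20, 0.1% BSA; 45 min RT. ADP-Glo readout. qHTS titration up to 57 uM; curves fitted, compounds curve-classed.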
PI5P4K alpha inh: PI5P4K alpha (human) kinase inhibition. P48426. PI5P4Kalpha enzyme, ADP-Glo luminescence, 60 min; hits give low values. max response, %. actives 1.2% (n = 330,000); active = max response of -50% or lower; inconclusive = between -30% and -50%; inactive = -30% or higher; note: value at the top dose of about 77 µM
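Quantitative HTS of the MLSMR library against PI5P4Kalpha with substrate. ATP added last at 5 microM final; room temperature, 60 minutes. Remaining ATP depleted, ADP converted and read as luminescence.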
PGK inhibitor: blocks T. brucei phosphoglycerate kinase; P07378; PGK/GAPDH coupled, Kinase-Glo luminescence, 60 min; Potency, µM (titrated, usually from 57.5 µM), for the others: at the highest dose activity change, negative = inhibition, actives largely listed as inhibitors; actives 0.043% (n = 380,000); note: potency is the fitted concentration of half-maximal effect; nearly all actives have a fitted effect of over 60% in size
Target sequence (P07378 whole entry, looked up): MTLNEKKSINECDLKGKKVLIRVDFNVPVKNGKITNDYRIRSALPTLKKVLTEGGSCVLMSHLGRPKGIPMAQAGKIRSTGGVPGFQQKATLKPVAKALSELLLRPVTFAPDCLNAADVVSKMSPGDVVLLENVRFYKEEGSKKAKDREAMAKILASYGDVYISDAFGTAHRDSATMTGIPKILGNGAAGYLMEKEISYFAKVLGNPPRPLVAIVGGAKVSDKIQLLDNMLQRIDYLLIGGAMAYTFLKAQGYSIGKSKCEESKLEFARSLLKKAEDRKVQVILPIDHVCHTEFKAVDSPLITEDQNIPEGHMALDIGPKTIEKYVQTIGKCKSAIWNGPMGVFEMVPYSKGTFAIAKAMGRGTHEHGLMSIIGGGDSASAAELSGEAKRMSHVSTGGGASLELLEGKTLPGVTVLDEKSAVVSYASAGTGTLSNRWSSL
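Luminescent ATP detection (Kinase-Glo Plus) follows a 60-minute room-temperature incubation, with wells lacking PGK as controls. Buffer: 100 mM TEA (pH 7.6), 5 mM MgCl2, 0.01% Tween-20. Coupling enzyme GAPDH (100 nM final) supplies unstable 1,3-BPG in-well.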
Starred values were filed as active, the others as inactive. Unless noted, calls come from the whole dose curve; as a rule, active = well fitted curve in the direction sought with a large enough effect; inconclusive = small, poorly fitted or top-dose-only effect, or another doubt; inactive = no such curve, though single readings can be large; an effect the other way counts as inactive or inconclusive. Unless noted, % is set by controls: 0 for no effect and ±100 for the full control effect.

Screening C=CCOc1ccc(C=NNc2ccc(S(=O)(=O)Nc3ccccc3C(=O)O)cc2[N+](=O)[O-])cc1OC returned PI4K2A inh -4, Tb PFK block inconclusive, PI5P4K alpha inh -83* and PGK inhibitor inconclusive.
Cc1c(C#N)c(O)[nH]c(=O)c1N=Nc1ccc(S(N)(=O)=O)cc1 was read as PI4K2A inh 3, Pin1 inh 49%, Tb PFK block 4%, PI5P4K alpha inh -76* and PGK inhibitor -12%.
`O=[N+]([O-])c1cccc(CSc2nnc3ccccn23)c1` gave PI4K2A inh -1, Pin1 inh 2%, Tb PFK block 2%, PI5P4K alpha inh -3 and PGK inhibitor -3%.
`COc1ccc(Br)cc1C1CC(=O)N2CN(Cc3ccccc3)CSC2=C1C#N` (stereo unspecified) gave PI4K2A inh -2, Pin1 inh 0%, Tb PFK block 1%, PI5P4K alpha inh inconclusive and PGK inhibitor -6%.
`CCNC(=S)N1CCC(C(N)=O)CC1` gave PI4K2A inh -3, Pin1 inh 6%, Tb PFK block 2%, PI5P4K alpha inh -11 and PGK inhibitor inactive.
CCSC1=C(C#N)C(c2ccccc2OC)CC(=O)N1 (stereo unspecified) was read as PI4K2A inh -65*, Pin1 inh 2%, Tb PFK block 0%, PI5P4K alpha inh -1 and PGK inhibitor 7%.
For CCOCCCn1c(SCc2nc3sc(C(=O)O)c(C)c3c(=O)[nH]2)nnc1-c1ccc(Cl)cc1 the results were PI4K2A inh -1, Pin1 inh -11%, Tb PFK block 1%, PI5P4K alpha inh inconclusive and PGK inhibitor inactive.
Screening Nc1ccc(-c2cc(NC=O)c3ncc(-c4cccc(C(F)(F)F)c4)n3c2)cn1 returned PI4K2A inh -4 and PI5P4K alpha inh -55*.
For O=C(NC(=S)Nc1ccc(CN2CCCCC2)cc1)c1cccc(OCc2ccccc2)c1 the results were PI4K2A inh 1, Pin1 inh 2%, Tb PFK block 2%, PI5P4K alpha inh 2 and PGK inhibitor -3%.
`CCn1c(=O)c2sccc2n2c(CCCC(=O)N3CCN(c4cc(Cl)ccc4C)CC3)nnc12` gave PI4K2A inh -1, Pin1 inh -10% and PGK inhibitor 0%.
`COc1ccc(CCNC(=O)CSc2ccsc2[N+](=O)[O-])cc1OC` gave PI4K2A inh -9, Pin1 inh 25%, Tb PFK block -13%, PI5P4K alpha inh -19 and PGK inhibitor -2%.
For COc1ccccc1C(=O)c1cc2ccc(O)cc2oc1=O the results were PI4K2A inh 0, Pin1 inh inconclusive, Tb PFK block -3%, PI5P4K alpha inh -2 and PGK inhibitor -2%.
For N#Cc1c(-c2cccnc2)c2c([nH]c1=S)CCCC2 the results were PI4K2A inh -4, Pin1 inh 3%, Tb PFK block -29%, PI5P4K alpha inh -95* and PGK inhibitor -8%.
COC(=O)c1ccc(-n2c(C)cc(/C=N/n3cnnc3)c2C)cc1 was read as PI4K2A inh -6, Pin1 inh 3%, Tb PFK block 4%, PI5P4K alpha inh 2 and PGK inhibitor 6%.
For Cc1ccc(-c2cc(C(=O)N3CCN(c4ncccn4)CC3)c3cc(Br)ccc3n2)o1 the results were PI4K2A inh -9, Pin1 inh 36%, Tb PFK block -22%, PI5P4K alpha inh -73* and PGK inhibitor -18%.
`O=C(CSc1ccsc1[N+](=O)[O-])NCc1ccccc1` gave PI4K2A inh 0, Pin1 inh 1%, Tb PFK block -28%, PI5P4K alpha inh inconclusive and PGK inhibitor -2%.
O=[N+]([O-])c1cc(Br)cc(C=Nc2ccc3c(c2)OCO3)c1O was read as PI4K2A inh 0, Pin1 inh -8%, Tb PFK block 0%, PI5P4K alpha inh -51* and PGK inhibitor -11%.
`COc1ccc(C=NNc2ccc(S(=O)(=O)Nc3ccccc3C(=O)O)cc2[N+](=O)[O-])c(OC)c1` gave PI4K2A inh -3, Tb PFK block 3%, PI5P4K alpha inh -70* and PGK inhibitor inconclusive.
For O=C1N/C(=N/O)S/C1=C/c1cccnc1 the results were PI4K2A inh 0, Pin1 inh -1%, Tb PFK block -8%, PI5P4K alpha inh -55* and PGK inhibitor -3%.
N#Cc1c(N2CCN(c3ccc(F)cc3)CC2)nc(N)c2c(N)nc3c(c12)CC(=O)N3C1CC1 was read as PI4K2A inh -2, Pin1 inh 6%, Tb PFK block -8%, PI5P4K alpha inh -50* and PGK inhibitor 0%.
O=C(C=C1SCCS1)/C=C/c1ccco1 was read as PI4K2A inh -12, Pin1 inh -1%, Tb PFK block -26%, PI5P4K alpha inh -57* and PGK inhibitor inconclusive.
For N#Cc1c(SCC(=O)Nc2ccccc2C(F)(F)F)sc2c(O)cc(=O)[nH]c12 the results were PI4K2A inh -2, Pin1 inh -7%, Tb PFK block 2%, PI5P4K alpha inh inconclusive and PGK inhibitor 0%.
Screening O=C(COc1ccccc1[N+](=O)[O-])c1ccccc1 returned PI4K2A inh -10, Pin1 inh -4%, Tb PFK block 0%, PI5P4K alpha inh -7 and PGK inhibitor -4%.
`C#CCOCCOCCOCCNc1nc(N2CCN(C(=O)CCCCCCCCCCNC(=O)[C@H](CCCCN)n3cc(C[C@@H](C)CC)nn3)CC2)nc(N2CCN(C(=O)CCCCCCCCCCNC(=O)[C@H](CCCN=C(N)N)n3cc(C[C@@H](C)CC)nn3)CC2)n1` gave PI4K2A inh -3, Pin1 inh inconclusive, Tb PFK block inconclusive, PI5P4K alpha inh -90* and PGK inhibitor -5%.
Screening CC1CCc2nc(NC(=O)CN3CCN(c4ccccc4)CC3)sc2C1 (stereo unspecified) returned PI4K2A inh -19, Pin1 inh -1%, Tb PFK block -1%, PI5P4K alpha inh 17 and PGK inhibitor 0%.
For Cc1cccc(NC(=S)NNC(=S)NC2CCCCC2)c1C the results were PI4K2A inh -8, Pin1 inh 1%, Tb PFK block 0%, PI5P4K alpha inh 4 and PGK inhibitor -1%.
`CCCn1c(O)c(N=NC(=O)CNC(=O)Cc2ccc(OC)cc2)c2ccccc21` gave PI4K2A inh 5, Pin1 inh 2%, Tb PFK block -10%, PI5P4K alpha inh 2 and PGK inhibitor 3%.
For Cc1ccc(SCC(=O)c2ccc(CC(=O)O)s2)cc1 the results were PI4K2A inh -15, Pin1 inh 3%, Tb PFK block inconclusive, PI5P4K alpha inh inconclusive and PGK inhibitor -2%.
CN1/C(=C/C=C/c2n(C)c3cc([N+](=O)[O-])c([N+](=O)[O-])cc3[n+]2C)C(C)(C)c2ccccc21 was read as PI4K2A inh -75*, PI5P4K alpha inh inconclusive and PGK inhibitor inconclusive.
O=[N+]([O-])c1ccc2c([N+](=O)[O-])ccc3c2c1CC3 was read as PI4K2A inh -27, PI5P4K alpha inh -74* and PGK inhibitor -16%.
